Laboratory results reported in PubChem BioAssay (NCI).
Compounds without any hit were thinned out: in the full panel of roughly 83,000, 20% have a hit.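 Activity criterion: percent growth below 10, measured after cells in 96-well plates were exposed to a single compound concentration for 48 hours.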 Values without a mark were called inactive. Activity calls are given as the source filed them.

What was measured:
Assay in all cases: NCI-60 one-dose screen, 48 h (100 = growth as untreated, 0 = no growth, -100 = all killed)
Conditions in all cases: 10 µM unless noted
NCI-H23 lung = tested on: NCI-H23 lung
NCI-H226 lung = tested on: NCI-H226 lung
NCI-H322M lung = tested on: NCI-H322M lung
HOP-62 NSCLC = tested on: HOP-62 NSCLC
NCI-H460 lung = tested on: NCI-H460 lung
NCI-H522 lung = tested on: NCI-H522 lung
A549/ATCC NSCLC = tested on: A549/ATCC NSCLC
786-0 renal = tested on: 786-0 renal
COLO 205 colon = tested on: COLO 205 colon

Row | SMILES | growth (NCI-H23 lung) | growth (NCI-H226 lung) | growth (NCI-H322M lung) | growth (HOP-62 NSCLC) | growth (NCI-H460 lung) | growth (NCI-H522 lung) | growth (A549/ATCC NSCLC) | growth (786-0 renal) | growth (COLO 205 colon)
1 | COc1ccc(-c2ccc(SCC(=O)Nc3ccc(S(N)(=O)=O)cc3Br)nn2)cc1 | 77.4% | 52.9% | 84.5% | -9.99% (active) | 70.2% | 37.2% | 64.4% | 33.8% | 115%
2 | CC(=O)/C=C/c1cccc2c1C(=O)NC(C)(c1cc3cc(Br)ccc3oc1=O)N2 (stereo unspecified) | 17.9% | 34.3% | 52.5% | 50% | 51.9% | 26.8% | 55.1% | 33.2% | 79.6%
3 | CSc1ccc(NC(=O)c2ccc3nn(/C(C#N)=C/c4ccccn4)nc3c2)cc1 | -90.9% (active) | -90.5% (active) | -54.5% (active) | -70.3% (active) | -64.5% (active) | -84.6% (active) | -71.8% (active) | -84.7% (active) | -79% (active)
4 | O=c1oc2ccccc2cc1-c1csc(N=Nc2c(O)[nH]c3ccc(Cl)cc23)n1 | 98.7% | 98.3% | 114% | 101% | 109% | 98.7% | 102% | 86.3% | 136%
5 | Cn1cc(-c2cc3nc(-c4cn(C)c5ncccc45)cc(N)n3n2)c2ccccc21 | 55.6% | -21.6% (active) | 37% | -13.6% (active) | 3.16% (active) | -4.18% (active) | 15.2% | -52.9% (active) | 3.03% (active)
6 | CCCSc1nc(Nc2ccc(S(N)(=O)=O)cc2)c(C#N)c(-c2cc(OC)c(OC)c(OC)c2)n1 | 43.4% | 32.7% | 51.7% | 32.5% | 16.5% | 18.2% | 17.9% | 41.5% | 8.62% (active)
7 | O=C(Nc1cccc(-n2cnc3cc(-c4ccc(O)cc4)ccc32)c1)C1CC1 | 40.1% | 13.8% | 48% | 44.7% | 7.41% (active) | 5.82% (active) | 27.4% | 25.8% | 34.2%
8 | COc1c(F)ccc(C(=O)Nc2ccc3nc(NC(=O)C4CCCN(S(=O)(=O)C5CC5)C4)sc3c2)c1F (stereo unspecified) | 31.5% | 34.8% | 65.2% | 68.4% | 48.5% | 40.7% | 54% | 31.1% | 32.4%
9 | C=C1CCC2C3(C)COC(c4ccco4)OC3CCC2(C)C1CC(Sc1ccccc1)C1=CCOC1=O (stereo unspecified) | 64.8% | 31.5% | 92.2% | 100% | 105% | 7.02% (active) | 53.7% | 62.7% | 98%
10 | O=c1oc2ccccc2cc1-c1csc(N2N=C(c3ccccc3)CC2c2ccc(N3CCOCC3)cc2)n1 (stereo unspecified) | 95.9% | 94.6% | 120% | 106% | 107% | 101% | 114% | 118% | 118%
11 | O=c1[nH]c2ccccc2cc1CSc1cccc(Nc2nccc(-c3ccc4ccccc4c3)n2)c1 | 91.6% | 80.7% | 106% | 95.3% | 98.8% | 79% | 83.6% | 75.2% | 102%
12 | O=C(N1c2ccccc2Sc2ccccc21)n1ccc2cccnc21 | 77.9% | 81% | 74.7% | 77.5% | 48.7% | 56.3% | 75.8% | 77.4% | 62.8%
13 | CCCCn1c(O)c(N=Nc2nc(-c3cc4ccccc4oc3=O)cs2)c2cc(Br)ccc21 | 98.3% | 99.2% | 102% | 110% | 114% | 101% | 97.8% | 106% | 140%
14 | CCCCCCCCOc1cccc(S(=O)(=O)Nc2ccc(C)cc2C(=O)O)c1 | 96.3% | 98.4% | 94.5% | 99.8% | 98.4% | 86.5% | 84.2% | 99.4% | 112%
